Source: PubChem (National Center for Advancing Translational Sciences (NCATS))
Sampled rows, rich in hits. Any-hit rate of the full collection: about 0.47%.
Hsp90 Hop PPI: qHTS Assay for Disrupters of an Hsp90 Co-Chaperone Interaction | actives 0.44% (n = 71,000) | Hsp90 C-terminal peptide / TPR2A (Hop) interaction, human | AID 595, 2007 | AlphaScreen TPR2A-His6 binding biotin-Hsp90 C-terminal peptide | Potency, µM (series often up to 57 µM); active means well fitted curve in either direction with a large enough effect; inconclusive means small, poorly fitted or top-dose-only effect, or another doubt
BRCT inh red: qHTS Assay for Inhibitors of BRCT-Phosphoprotein Interaction (Red Fluorophore); Breast cancer type 1 susceptibility protein (Homo sapiens), P38398; BRCT-phosphopeptide binding, red fluorescence polarization; Potency, µM (doses to about 76.9 µM), actives largely listed as inhibitors; actives 0.03% (n = 75,000); AID 892, 2007
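Rhodamine-labelled pBACH1 10-mer (100 nM) bound to BRCT domain (100 nM) at pH 7.3; compounds incubated 12 min room temperature, polarization read. Free peptide defines full inhibition; unlabelled decapeptide titrated as control.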
BRCT PPI green: qHTS Assay for Inhibitors of BRCT-Phosphoprotein Interaction (Green Fluorophore) | Breast cancer type 1 susceptibility protein (Homo sapiens), P38398 | Potency, µM (series often up to 76.9 µM), most hits filed as inhibitors | AID 875, 2007 | actives 0.05% (n = 75,000) | BRCA1 BRCT-phosphopeptide binding, green fluorescence polarization
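Fluorescence polarization: His-tagged BRCT (~35 kDa BRCA1 C-terminus, 250 nM) bound to 100 nM fluorescein-labeled phosphorylated 10-aa BACH1 peptide, pH 7.3 phosphate buffer with DTT and Tween 20. Compounds incubated 12 min at room temperature; inhibition read as lowered polarization.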
YjeE inh: qHTS Assay for Inhibitors of YjeE; tRNA threonylcarbamoyladenosine biosynthesis protein TsaE (Escherichia coli (strain …; purified YjeE enzyme, qHTS inhibition assay; Potency, µM; actives 0.05% (n = 71,000)
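Purified YjeE (10 uM) with BODIPY Texas Red-labeled ADP probe (2 uM); compounds pin-transferred, 15 min at room temperature. Binding inhibition read as decreased fluorescence polarization; ADP titration as control.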
USP2a inh: qHTS Assay for Inhibitors of Ubiquitin-specific Protease USP2a. Ubiquitin carboxyl-terminal hydrolase 2 (Homo sapiens), O75604. USP2a enzymatic assay, qHTS inhibition. Potency, µM (titrated, usually from 38.3 µM), most hits filed as inhibitors. actives 0.1% (n = 60,000); further: nearly all actives have a fitted effect of over 60% in size
Target sequence (O75604 whole entry, looked up): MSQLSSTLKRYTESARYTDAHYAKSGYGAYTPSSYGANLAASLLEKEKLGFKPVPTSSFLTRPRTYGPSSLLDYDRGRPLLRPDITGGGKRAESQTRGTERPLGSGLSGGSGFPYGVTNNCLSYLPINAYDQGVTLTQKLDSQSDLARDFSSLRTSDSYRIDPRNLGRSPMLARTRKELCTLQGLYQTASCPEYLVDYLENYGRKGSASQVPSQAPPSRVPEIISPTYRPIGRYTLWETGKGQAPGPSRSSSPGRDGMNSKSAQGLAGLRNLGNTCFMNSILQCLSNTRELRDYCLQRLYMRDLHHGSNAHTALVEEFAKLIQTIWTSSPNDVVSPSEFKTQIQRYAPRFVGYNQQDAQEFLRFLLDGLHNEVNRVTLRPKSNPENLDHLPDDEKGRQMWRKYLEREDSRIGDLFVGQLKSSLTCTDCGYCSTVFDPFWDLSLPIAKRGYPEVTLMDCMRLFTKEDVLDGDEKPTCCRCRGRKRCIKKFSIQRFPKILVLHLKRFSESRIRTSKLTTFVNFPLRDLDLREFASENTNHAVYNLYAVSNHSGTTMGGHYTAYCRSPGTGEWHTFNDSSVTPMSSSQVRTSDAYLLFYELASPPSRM
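Coupled readout: USP2-cleaved Ub-PLA2 (20nM final) turns over NBD C6-HPC (20uM final), Ex 460nm/Em 535nm after 2.5 h, time-zero read flagging artifacts. Enzyme (20nM final, pH 8.0 Tris) given 30 min RT with compound first; NEM defines full inhibition.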
Ub-GFP proteasome: Ubiquitin-GFP Assay. Ubiquitin-GFP reporter cells, proteasome inhibition, GFP fluorescence; response scale: untreated = 0%, 10 µM MG-132 = 100%. Potency, µM (highest dose often 45.9 µM), hits mostly activators. 67,000 tested, under 10 active. AID 526, 2006; active means well fitted activation curve with a large enough effect, not every such curve was filed as active; inconclusive means small, poorly fitted or top-dose-only effect, or another doubt; inactive means no such curve, though single readings can be large or run the other way
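Proteasome block read as GFP accumulation: ubiquitin(G76V)-GFP U2OS cells exposed to compound (2.9 nM–46 uM) for 4 hr at 37 C. Normalization used untreated cells as 0% and 10 uM MG-132 as 100%; concentration-response curves fitted.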
Each line names hits and unclear results; the compound was inactive in the other large screens. Unless noted, the call rests on the fitted dose curve; in most records, active means well fitted curve in the direction sought with a large enough effect; inconclusive means small, poorly fitted or top-dose-only effect, or another doubt; inactive means no such curve, though single readings can be large; an effect the other way counts as inactive or inconclusive.

CSc1nc(N)c2ncn([C@H]3O[C@H](COP(=O)(O)OP(=O)(O)OP(=O)(O)O)[C@@H](O)[C@@H]3O)c2n1	YjeE inh 79.4µM (no result: USP2a inh)
CC(C)NC[C@H]1CCc2cc(CO)c([N+](=O)[O-])cc2N1	none
CN(C)c1ccc(C(=C2C=CC(=[N+](C)C)C=C2)c2ccc(N(C)C)cc2)cc1	Hsp90 Hop PPI inconclusive, YjeE inh 5.01µM, USP2a inh 10µM (no result: Ub-GFP proteasome)
Cc1nc(NCCCn2ccnc2)c2ccccc2n1	none
NS(=O)(=O)c1ccc(NC(=O)CCC2CCCCC2)cc1	none (no result: USP2a inh)
COCCn1c(=O)c(-c2cn(C)c3ccccc23)nc2cnc(OCc3ccccc3)nc21	none
O=C(CSc1nc2ccccc2s1)c1sc2sc3ccccc3[n+]2c1O	Hsp90 Hop PPI inconclusive, YjeE inh inconclusive (no result: USP2a inh)
FC(F)(F)c1cc(-c2ccccc2)nc(NCC2CCCO2)n1 (stereo not drawn)	Hsp90 Hop PPI 31.6µM
CCCCOc1ccc(-c2nnn(C(C)(C)C(=O)OC)n2)cc1	Hsp90 Hop PPI 25.1µM
Cc1cc(C)c(C#N)c(SCC(=O)OC2CCCCC2)n1	Hsp90 Hop PPI 31.6µM (no result: USP2a inh)
CC1(C)CC[C@]2(C(=O)O)CC[C@]3(C)C(=CC[C@@H]4[C@@]5(C)CC[C@H](O)C(C)(C)[C@@H]5CC[C@@]43C)[C@@H]2C1	none (no result: BRCT inh red, BRCT PPI green, USP2a inh)
Cc1cc(C)c(C#N)c(SCC(=O)CC(=O)OC(C)C)n1	none
O=C(Nc1nc(-c2ccccn2)cs1)c1ccc(Cl)s1	Hsp90 Hop PPI 7.94µM (no result: USP2a inh)
NC([N-]/N=C/c1ccccn1)=[S]=[Fe].O=S(=O)(O)O	Hsp90 Hop PPI 1.26µM (no result: USP2a inh)
O=C(c1nc2ccc([N+](=O)[O-])cc2[nH]c1=O)[C@@H](O)c1ccc2c(c1)OCO2	none (no result: USP2a inh)
O=S1(=O)Nc2c(ccc3cccnc23)-c2ccccc21	Hsp90 Hop PPI 3.16µM
CCc1cccc2nc3c(c([Si](CC)(CC)CC)c12)Cn1c-3cccc1=O	Hsp90 Hop PPI 25.1µM (no result: USP2a inh, Ub-GFP proteasome)
NCCSC[C@H](N)C(=O)O	none (no result: USP2a inh)
O=c1[nH]n(-c2cccc3cccnc23)c(=O)c2ccccc12	none
CC(C)(C)c1ccc(S(=O)(=O)/C=C\C#N)cc1	YjeE inh inconclusive
COc1cc(O)c2c(O)c3c(c4c2c1[C@@]1(C4)C(C)=CCCC1(C)C)[C@H](O)[C@@]1(O)CC(=O)C(C(N)=O)=C(O)[C@]1(O)C3=O	none (no result: USP2a inh)
COC1=C(OC)C(=O)c2ccccc2C1=O	none
C[N+](C)(CCCOc1ccccc1)c1ccccc1	none
Cn1c(SCc2cccnc2)nc2cccnc21	USP2a inh 5.01µM
O=C1c2cccc(O)c2C(=O)c2c(O[C@@H]3O[C@H](CO)[C@@H](O)[C@H](O)[C@@H]3O)cccc21	none (no result: USP2a inh)
CC(C)CN1CCc2nc(-c3ccccc3)c3c(c2CC1)COC(C)C3 (stereo not drawn)	none (no result: Hsp90 Hop PPI, YjeE inh, USP2a inh, Ub-GFP proteasome)
CCC1=C2CC[C@H]3C(=O)N(c4ccccc4)C(=O)[C@H]3[C@H]2[C@@]2(Cc3ccccc3)C(=O)N(CC(=O)OC)C(=O)N2C1=O	none (no result: Hsp90 Hop PPI, YjeE inh, USP2a inh, Ub-GFP proteasome)
CC(C)(C)c1ccc(-c2nnc3sc(-c4ccccn4)nn23)cc1	Hsp90 Hop PPI 2µM (no result: USP2a inh)
CN1CCN(C(c2cccnc2)c2ccc3cccnc3c2O)CC1 (stereo not drawn)	Hsp90 Hop PPI 3.16µM
O=C(O)c1ccc(N[C@H](c2ccccc2)c2ccc3cccnc3c2O)cc1	none (no result: USP2a inh)
CO[C@H]1COC(=O)C/C=C\[C@H](C)[C@@H](OC)COC(=O)[C@@H](C)COC(=O)C/C=C\[C@@H]1C	none (no result: Hsp90 Hop PPI, YjeE inh, USP2a inh, Ub-GFP proteasome)
